Source: PubChem BioAssay (several laboratories)
Beta apoptosis: inhibitors of cytokine-induced beta cell apoptosis, primary screen, luminescence; INS-1E cytokine-induced death, ATP luminescence, 48 h; percent of positive-control rescue, neutral wells zero; protection from apoptosis, % (concentration not given with the values); actives 0.8% (n = 300,000);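 active = Every replicate reaches about 75%, or at least half do and their mean reaches it too, limit read from the data; inconclusive = At least half of replicates reach the limit but their mean does not; inactive = Under half of replicates reach the limit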;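 note: 0% = cytokine-treated negative control wells and 100% = positive control rescue; higher means more ATP so stronger rescue from cytokine killing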
Mdm2 MdmX PPI: inhibitors of human Mdm2-MdmX association, primary screen, cell-based, luminescence, split luciferase, SaOS-2, uHTS. Protein Mdm4 (Homo sapiens) + E3 ubiquitin-protein ligase Mdm2 (Homo sapiens), …. SaOS-2 split-luciferase Mdm2/MdmX complementation. inhibition, % at 8 µM. actives 3% (n = 330,000). AID 485346, 2010;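 active = inhibition of at least 50% at 8 µM in the primary screen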
Target sequence (O15151 whole entry, looked up): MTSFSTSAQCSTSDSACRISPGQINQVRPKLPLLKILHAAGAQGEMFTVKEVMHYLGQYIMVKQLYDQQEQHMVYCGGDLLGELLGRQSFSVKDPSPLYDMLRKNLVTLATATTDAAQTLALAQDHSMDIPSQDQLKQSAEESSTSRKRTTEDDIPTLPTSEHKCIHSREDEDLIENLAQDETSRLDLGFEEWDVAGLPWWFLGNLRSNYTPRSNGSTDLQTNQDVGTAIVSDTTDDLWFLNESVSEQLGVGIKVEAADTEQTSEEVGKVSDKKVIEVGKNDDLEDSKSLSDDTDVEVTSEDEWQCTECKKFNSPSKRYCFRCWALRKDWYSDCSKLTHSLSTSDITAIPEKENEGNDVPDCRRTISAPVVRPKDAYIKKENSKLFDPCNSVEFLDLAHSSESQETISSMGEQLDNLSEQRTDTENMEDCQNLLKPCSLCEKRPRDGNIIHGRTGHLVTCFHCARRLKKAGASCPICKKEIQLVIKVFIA
Target sequence (Q00987 whole entry, looked up): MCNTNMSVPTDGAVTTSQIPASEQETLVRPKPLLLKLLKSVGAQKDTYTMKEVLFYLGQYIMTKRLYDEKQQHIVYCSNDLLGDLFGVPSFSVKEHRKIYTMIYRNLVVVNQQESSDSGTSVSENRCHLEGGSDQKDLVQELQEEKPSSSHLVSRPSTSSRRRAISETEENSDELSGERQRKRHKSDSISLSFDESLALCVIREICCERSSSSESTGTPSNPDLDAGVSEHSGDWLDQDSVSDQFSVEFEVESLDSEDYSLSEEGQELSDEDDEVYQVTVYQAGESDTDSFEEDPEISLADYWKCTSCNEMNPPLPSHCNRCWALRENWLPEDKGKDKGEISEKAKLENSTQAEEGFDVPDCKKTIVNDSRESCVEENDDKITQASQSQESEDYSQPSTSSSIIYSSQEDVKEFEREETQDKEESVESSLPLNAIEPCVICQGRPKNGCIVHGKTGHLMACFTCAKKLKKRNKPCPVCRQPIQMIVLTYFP
CSC inhib: cancer stem cell viability inhibitors, primary screen, luminescence | cancer stem cell-like cells viability | inhibition, % at 7.5 µM | actives 1.1% (n = 300,000) | AID 2717, 2010; in the data active = inhibition above about 75%; inconclusive = no clear call, values can overlap the other calls; tested in HMLE shEcad cells
SKKanGAS inh: S. pyogenes SKKanGAS growth inhibitors in kanamycin, primary screen, streptokinase expression inhibitor project, SKKanGAS strain, BacTiter-Glo luminescence; 6 h; inhibition, % at 7.5 µM; actives 1.3% (n = 300,000);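 active = mean replicate score, as percent of positive control median, at least 50; inconclusive = mean below 50 but one replicate at or above 50; inactive = mean and every replicate below 50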;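 note: strain carries kanamycin resistance gene driven by streptokinase promoter and grows in 40 µg/ml kanamycin; loss of luminescence reflects streptokinase promoter inhibition or plain growth inhibition; 0% = median of DMSO wells and 100% = positive control at its reference dose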
MPTP block: mitochondrial permeability transition pore inhibitors, primary screen, biochemical, isolated mouse mitochondria, absorbance. inhibition, % at 10 µM. Ca2+ swelling absorbance, 30 min. AID 602449, 2012. actives 1.4% (n = 360,000);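 active = inhibition of 50% or more, scaled per plate between neutral and stimulator controls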;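 note: 0% = DMSO wells given calcium and 100% = 1 mM EGTA wells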
GRIN3A LBD mod: binders of NR3A ligand-binding domain, primary screen, biophysical, differential scanning fluorimetry, uHTS; Glutamate receptor ionotropic, NMDA 3A (GRIN3A) ligand-binding domain; NR3A LBD differential scanning fluorimetry, Tm shift; 0% = protein alone, 100% = glycine-bound protein; Tm shift relative to glycine control, % at 25 µM; actives 2.5% (n = 340,000); AID 1259313, 2017;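 active = melting temperature shift of at least 10% of the positive control shift, at one fixed dose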
Mdm2 MdmX conf: Mdm2-MdmX complex disruptors, retested hits, confirmation, luminescence, single concentration. shares compounds with Mdm2 MdmX PPI. Mdm2-MdmX binding, luminescent assay. inhibition, % at 8 µM. actives 55% (n = 10,000); in the data active = inhibition above about 40%
Full FLuc ctr: full-length luciferase signal inhibition, confirmation, counter-screen for Mdm2/MdmX interaction inhibitor project, cell-based, single concentration, SaOS-2 | shares compounds with Mdm2 MdmX PPI | SaOS-2 full-length luciferase counterscreen, luminescence | inhibition, % at 8 µM | actives 77% (n = 6,200) | AID 504607, 2011;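 active = mean inhibition at 8 µM reaching about 37%, which flags the compound as non-specific, limit read from the data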;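 note: p53-null SaOS-2 cells with luciferase driven by a doxycycline-inducible promoter; compound on cells about two nights before reading with doxycycline added after day one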
* hit, by the source's call; ? = inconclusive; · = no result shown. Hits are enriched below; roughly 6.9% of the tested compounds scored in any of these assays.

SMILES	Beta apoptosis	Mdm2 MdmX PPI	CSC inhib	SKKanGAS inh	MPTP block	GRIN3A LBD mod	Mdm2 MdmX conf	Full FLuc ctr
CCCCC(=O)N(C)c1c(CC)nc2c(OCCOc3ccccc3)cccn12	·	·	·	·	-0.4	·	·	·
Cc1ccc(-c2nc(CSCC(=O)N3CCCC3)c(C)o2)cc1	-4.4	13.8	-3.9	-7.1	1.9	-1.0	·	·
CCCN(C)C[C@H]1Oc2cc(C#Cc3ccc(F)cc3)ccc2S(=O)(=O)N([C@H](C)CO)C[C@@H]1C	·	·	·	·	-0.5	·	·	·
COc1ccc(C2c3ccc4ccccc4c3Oc3ncn(CCO)c(=N)c32)cc1OC (centres undefined)	4.2	57.9*	14.6	1.8	1.3	-2.0	33.1	·
COc1ccccc1-c1cc(C(F)(F)F)nc(NCc2cccs2)n1	10.7	-20.0	-0.3	9.6	2.2	-25.4	·	·
O=C(NC(Cc1c[nH]c2ccccc12)C(=O)Nc1ccc(F)c([N+](=O)[O-])c1)c1cccs1 (centres undefined)	2.8	96.4*	39.2	11.2	4.2	5.2	86.9*	24.8
CCOC(=O)[C@]12CCC=C1N(CCC1=CCCCC1)C(=O)[C@H](CC(=O)NCc1cccc3ccccc13)C2	·	·	·	·	0.4	·	·	·
CCCc1nc(SCC(=O)Nc2nnc(SCC)s2)c2c(=O)n(C)c(=O)n(C)c2n1	28.8	13.3	31.1	-2.1	7.4	-1.5	·	·
CC(C)COC(=O)NC1c2ccccc2Oc2ccccc21	-3.0	24.4	6.3	12.9	1.1	-0.4	·	·
CCCOc1ccc(N2C(=O)CC(SC(=NC)Nc3ccc(F)cc3)C2=O)cc1 (centres undefined)	0.1	-15.2	-2.3	2.1	1.2	-14.4	·	·
CCc1ccc(NC(=S)Nc2cc(C(=O)O)ccc2N2CC3CC(C2)c2cccc(=O)n2C3)cc1 (centres undefined)	4.1	-10.3	-9.4	-1.3	-0.3	-10.5	·	·
O=C(C1COc2ccccc2O1)N1CCN(S(=O)(=O)c2ccccc2)CC1 (centres undefined)	0.9	9.1	3.6	-7.6	0.3	0.3	·	·
Cc1ccccc1OCC(O)CN(Cc1ccccc1O)C1CCCCC1 (centres undefined)	16.4	-8.0	7.0	1.0	3.4	1.4	·	·
CC(=O)c1ccc(S(=O)(=O)N2CCN(C(=O)CSc3ccc(F)cc3)CC2)cc1	-1.3	14.9	7.3	-0.7	0.9	1.3	·	·
COc1ccc(N(CC(=O)Nc2cccnc2)S(=O)(=O)c2ccc(C)cc2)cc1Cl	0.1	21.2	-11.3	-1.1	-0.2	-5.0	·	·
Cc1ccc2nc(/C(C#N)=C\c3ccc([N+](=O)[O-])o3)[nH]c2c1	101.9*	96.9*	2.8	89.5*	15.2	-4.7	75.0*	29.9
CCOC(=O)c1ccc(NC(=O)c2nc[nH]c2C(=O)N[C@H](C)c2ccccc2)cc1	7.7	60.1*	46.3	78.3*	0.0	0.1	17.6	·
Cc1ccc(-c2cc(-c3ccc4c(c3)OCO4)c(C#N)c(N)n2)o1	-7.1	56.7*	2.3	12.8	-1.1	-3.6	26.8	·
CC1(C)Cc2c(c(N3CCOCC3)nc3snc(N)c23)CO1	67.0	82.9*	21.0	0.1	-2.0	6.4	30.9	·
Cc1oc(-c2ccc(Cl)cc2)nc1CN1CCC(C(=O)NCc2cccs2)CC1	-1.4	32.0	-6.7	-9.1	3.4	-1.9	·	·
CCc1cc2cc(C(=O)Nc3ccc(F)cc3)sc2s1	2.4	-30.6	-1.0	4.8	8.3	1.7	·	·
COc1ccc(-c2oc3ccc(-c4ccc(OC)nc4)cc3c2C#CC2(O)CCCCC2)cc1	13.9	64.0*	·	44.3	0.2	-6.5	30.8	·
Cc1ccc(-n2ncc(C(=O)Nc3ccc(Cl)cc3)c2C2CCNCC2)cc1C	-17.2	61.3*	5.4	-7.7	1.5	-1.4	53.5*	77.1*
COc1cc(C2C(C#N)=C(N)Oc3cc(N(C)C)ccc32)cc2c1OCO2 (centres undefined)	68.7	78.1*	52.0	-3.8	2.2	-8.6	63.9*	111.6*
Cc1ccc(NC(=S)Nc2ccc(Br)cc2)cc1	2.2	-20.4	·	7.5	43.6	2.0	·	·
SMILES	Beta apoptosis	Mdm2 MdmX PPI	CSC inhib	SKKanGAS inh	MPTP block	GRIN3A LBD mod	Mdm2 MdmX conf	Full FLuc ctr
O=C(N/N=C(\c1ccccc1)c1cccnc1)c1cccc(F)c1	107.9*	98.7*	109.4*	95.4*	-0.5	-5.7	80.4*	33.2
Oc1[nH]c2ccc(Br)cc2c1N=NC(=S)N1CCOCC1	108.1*	95.6*	?	89.1*	1.4	-4.4	98.0*	53.9*
CNC(=O)COC(=O)c1c2c(nc3ccccc13)CCC2	1.2	-9.5	-7.3	4.1	2.3	-2.2	·	·
CCN(c1ccccc1C(=O)O)S(=O)(=O)c1cccc2nsnc12	2.4	-2.9	-10.4	1.0	0.1	0.6	·	·
O=C(CN1C(=O)c2cccc3cccc(c23)C1=O)N1CCN(c2ccccn2)CC1	-0.7	50.5*	-7.3	-3.8	0.3	-0.3	-4.7	·
COc1ccc(N/C=C/C(=O)c2sc(-c3ccccc3)nc2C)cc1	5.7	58.7*	50.5	29.4	0.6	4.3	38.4	98.5*
Cc1ccc(N(NC(=O)C(O)(c2ccccc2)c2ccccc2)C(=O)CCl)cc1	-9.0	99.6*	21.2	6.2	1.5	-0.5	97.2*	56.1*
Cc1ccc(C(=O)Nc2nc(-c3ccccn3)cs2)cc1S(=O)(=O)N1CCOCC1	90.0*	88.6*	·	·	-3.6	0.2	81.3*	23.2
COC(=O)c1ccc(NC(C(=O)OC)C(C)C)c([N+](=O)[O-])c1 (centres undefined)	-3.8	-27.7	-8.4	-9.0	1.5	8.6	·	·
NC(=O)c1cc(S(=O)(=O)Nc2ccccc2)cs1	-1.6	-7.8	-8.0	-3.5	0.1	0.5	·	·
O=C(Nc1ccccc1Cl)c1ccc(-c2ccccn2)s1	-7.7	-81.3	3.0	-7.1	1.5	-13.5	·	·
O=C1C(SCCO)=C(SCCO)C(=O)c2ccccc21	99.2*	81.9*	101.8*	·	5.2	-10.3	75.0*	21.4
CCN(c1ccc(OC)cc1)S(=O)(=O)c1ccc(-c2cc(C)no2)s1	3.7	57.2*	-18.8	1.5	-1.2	-1.4	48.0*	58.9*
